Results from the supplement of paper PMC11482750.
± gives the standard deviation of the averaged measurements.

How the values were obtained:
Experiment in all cases: control-subtracted net OSN firing rate; higher = stronger neuronal activation
Conditions in all cases: odorant dilution (vol/vol): 1/100
phenethyl acetate = compound: CC(=O)OCCc1ccccc1 [phenethyl acetate]
Procedure, shortened: (§1)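 Responses come from single sensillum recordings of palp or antennal olfactory sensory neurons in 1–5-day-old fed female Scaptomyza species or D. melanogaster wild-type, mutant or at1 empty-neuron lines with Or42a homologs. Stimuli were 1 s pulses of odorant at 1:100 vol/vol in mineral oil or dimethyl sulfoxide into 16 ml/min filtered air. Spikes from 0.2 s after onset, counted over 0.5 s, were background-subtracted, doubled, solvent-corrected and averaged over replicates.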

fenchone = compound: CC12CCC(C1)C(C)(C)C2=O [fenchone]
Procedure, shortened: as §1

2-hexanol = compound: CCCCC(C)O [2-hexanol]
Procedure, shortened: as §1

4-ethylguaiacol = compound: CCc1ccc(O)c(OC)c1 [4-ethylguaiacol]
Procedure, shortened: as §1

methyl salicylate = compound: COC(=O)c1ccccc1O [methyl salicylate]
Procedure, shortened: as §1

guaiacol = compound: COc1ccccc1O [guaiacol]
Procedure, shortened: as §1

phenethyl alcohol = compound: OCCc1ccccc1 [phenethyl alcohol]
Procedure, shortened: as §1

Target | control-subtracted net OSN firing rate (phenethyl acetate) | control-subtracted net OSN firing rate (fenchone) | control-subtracted net OSN firing rate (2-hexanol) | control-subtracted net OSN firing rate (4-ethylguaiacol) | control-subtracted net OSN firing rate (methyl salicylate) | control-subtracted net OSN firing rate (guaiacol) | control-subtracted net OSN firing rate (phenethyl alcohol)
S. pallida pb3a-like | -17.3 ± 8.2 spikes/s | -13 ± 14 spikes/s | 94.3 ± 19 spikes/s | -8 ± 7.3 spikes/s | 6.33 ± 15 spikes/s | -11.7 ± 15 spikes/s | -15.7 ± 12 spikes/s
Canton-S (D. melanogaster) pb1b | -2 ± 8.4 spikes/s | 1.33 ± 9.9 spikes/s | -6.67 ± 6.2 spikes/s | 110 ± 36 spikes/s | -3.78 ± 12 spikes/s | 38 ± 29 spikes/s | 4.67 ± 5.4 spikes/s
S. hsui pb1b-like | 1 ± 7 spikes/s | -3.67 ± 6.1 spikes/s | -11.7 ± 9.8 spikes/s | 111 ± 24 spikes/s | -4.67 ± 8.6 spikes/s | 78 ± 26 spikes/s | -11 ± 8.7 spikes/s
Canton-S (D. melanogaster) pb2a | 0.286 ± 4.5 spikes/s | 166 ± 26 spikes/s | 3.43 ± 4.9 spikes/s | 4.86 ± 4.6 spikes/s | 3.43 ± 3.4 spikes/s | 6.86 ± 8.1 spikes/s | 6.29 ± 5.3 spikes/s
S. pallida pb1b-like | -5.67 ± 17 spikes/s | -4.33 ± 7 spikes/s | -9 ± 8.8 spikes/s | 90 ± 36 spikes/s | 1.33 ± 16 spikes/s | 8.67 ± 28 spikes/s | 0.667 ± 14 spikes/s
S. montana pb1b-like | 5 ± 7.6 spikes/s | 2.33 ± 18 spikes/s | -16.3 ± 10 spikes/s | 109 ± 14 spikes/s | 7.67 ± 11 spikes/s | 24.7 ± 14 spikes/s | -7 ± 20 spikes/s
S. pallida pb2b-like | -0.333 ± 8.7 spikes/s | -3.33 ± 8.8 spikes/s | 27 ± 9.9 spikes/s | 24 ± 19 spikes/s | 72 ± 19 spikes/s | 75.7 ± 20 spikes/s | 15 ± 11 spikes/s
Canton-S (D. melanogaster) pb3a | 0 ± 9.4 spikes/s | -2.83 ± 8.3 spikes/s | 15.8 ± 18 spikes/s | 7.5 ± 8.4 spikes/s | 6.33 ± 7.3 spikes/s | 2.33 ± 8.2 spikes/s | 7.67 ± 9.3 spikes/s
S. montana pb1a-like | 6.33 ± 9.6 spikes/s | 0 ± 12 spikes/s | 123 ± 17 spikes/s | -0.333 ± 2.9 spikes/s | 5.67 ± 11 spikes/s | 26.3 ± 13 spikes/s | 82.7 ± 34 spikes/s
S. flava pb2b-like | 4.33 ± 11 spikes/s | -3.67 ± 6.9 spikes/s | 11.7 ± 17 spikes/s | 15 ± 14 spikes/s | 111 ± 28 spikes/s | 121 ± 31 spikes/s | 10 ± 17 spikes/s
S. montana pb3a-like | 97 ± 35 spikes/s | -2.33 ± 6.9 spikes/s | 5.67 ± 13 spikes/s | -8.67 ± 17 spikes/s | 3.33 ± 9.9 spikes/s | -4.33 ± 12 spikes/s | -3.33 ± 15 spikes/s
S. montana pb2a-like | 1 ± 6.5 spikes/s | 177 ± 36 spikes/s | 5.67 ± 14 spikes/s | 1.67 ± 7.7 spikes/s | 6 ± 6.3 spikes/s | 6 ± 6.6 spikes/s | 7.67 ± 14 spikes/s
S. flava pb1a-like | 7.33 ± 6.5 spikes/s | 1.33 ± 6.5 spikes/s | 111 ± 28 spikes/s | -5 ± 7.8 spikes/s | 6.67 ± 15 spikes/s | 4 ± 10 spikes/s | 82.7 ± 46 spikes/s
S. hsui pb2a-like | 1 ± 7.1 spikes/s | 140 ± 16 spikes/s | 6 ± 8 spikes/s | 3.33 ± 7.3 spikes/s | 6.33 ± 3.2 spikes/s | 8 ± 7.5 spikes/s | 3.67 ± 9.2 spikes/s
Canton-S (D. melanogaster) pb1a | 7.11 ± 7.8 spikes/s | 0 ± 8.1 spikes/s | 68.7 ± 32 spikes/s | 1.78 ± 9.1 spikes/s | 6.22 ± 13 spikes/s | 5.33 ± 8.1 spikes/s | 4 ± 8.7 spikes/s
Canton-S (D. melanogaster) pb2b | -3.43 ± 6.8 spikes/s | -6.86 ± 10 spikes/s | -2.57 ± 8.5 spikes/s | -1.43 ± 7.1 spikes/s | 10.6 ± 10 spikes/s | 145 ± 52 spikes/s | 1.14 ± 10 spikes/s
S. hsui pb2b-like | 3 ± 4.9 spikes/s | 0.667 ± 7.2 spikes/s | 20 ± 18 spikes/s | 1.67 ± 2.9 spikes/s | 103 ± 43 spikes/s | 111 ± 23 spikes/s | 17.3 ± 21 spikes/s
Canton-S (D. melanogaster) pb3b | 153 ± 48 spikes/s | -2.83 ± 8.6 spikes/s | 1.5 ± 8.7 spikes/s | 0 ± 8.9 spikes/s | 0.833 ± 6.5 spikes/s | -2.5 ± 6.4 spikes/s | 1.33 ± 8.5 spikes/s
S. pallida pb1a-like | 26.7 ± 30 spikes/s | -3.67 ± 8.8 spikes/s | 88.3 ± 13 spikes/s | 0.667 ± 8.8 spikes/s | 15.3 ± 34 spikes/s | 42 ± 22 spikes/s | 23 ± 38 spikes/s
S. flava pb3b-like | 2.67 ± 5 spikes/s | 0 ± 5.4 spikes/s | -1 ± 27 spikes/s | 14.7 ± 34 spikes/s | 7.67 ± 26 spikes/s | 8.33 ± 15 spikes/s | 2.67 ± 6.8 spikes/s
S. hsui pb3b-like | -7 ± 2.1 spikes/s | -2.67 ± 6.5 spikes/s | -6.67 ± 6.8 spikes/s | -5.67 ± 2.9 spikes/s | 1.33 ± 5.8 spikes/s | -2.33 ± 4.5 spikes/s | -2.67 ± 5 spikes/s
S. pallida pb3b-like | -18.7 ± 18 spikes/s | -17 ± 12 spikes/s | -5.67 ± 12 spikes/s | -9.33 ± 13 spikes/s | 14.7 ± 24 spikes/s | -12.7 ± 18 spikes/s | -9.33 ± 19 spikes/s
S. flava pb2a-like | 3 ± 11 spikes/s | 213 ± 48 spikes/s | 5.67 ± 11 spikes/s | 1.67 ± 6.6 spikes/s | 3 ± 8.7 spikes/s | 0 ± 13 spikes/s | 1.33 ± 4.7 spikes/s
S. montana pb2b-like | -2.33 ± 4.8 spikes/s | -7.33 ± 4.5 spikes/s | 16.7 ± 14 spikes/s | 16 ± 12 spikes/s | 106 ± 35 spikes/s | 107 ± 49 spikes/s | 18.3 ± 17 spikes/s
S. hsui pb1a-like | 13.3 ± 16 spikes/s | -0.333 ± 6.4 spikes/s | 96 ± 27 spikes/s | 13.7 ± 5.3 spikes/s | 14.7 ± 17 spikes/s | 16 ± 8.3 spikes/s | 29.7 ± 22 spikes/s
S. flava pb1b-like | -3.67 ± 9.3 spikes/s | 2 ± 13 spikes/s | -26.7 ± 21 spikes/s | 97 ± 18 spikes/s | -5.33 ± 20 spikes/s | 9.67 ± 7.5 spikes/s | -6 ± 20 spikes/s
S. hsui pb3a-like | -5.67 ± 12 spikes/s | -7 ± 11 spikes/s | 145 ± 27 spikes/s | -3.33 ± 10 spikes/s | 8 ± 8.1 spikes/s | -5.33 ± 14 spikes/s | -0.333 ± 7.4 spikes/s
S. flava pb3a-like | 160 ± 17 spikes/s | -2.67 ± 5.6 spikes/s | 6 ± 10 spikes/s | -3.33 ± 9.6 spikes/s | 5.67 ± 12 spikes/s | -5.33 ± 6.2 spikes/s | -3.33 ± 6.8 spikes/s
S. montana pb3b-like | -2.67 ± 9.3 spikes/s | -1 ± 4.7 spikes/s | 4 ± 7.7 spikes/s | -3.67 ± 9.5 spikes/s | 2.33 ± 11 spikes/s | -1.67 ± 5.4 spikes/s | -3.67 ± 8.9 spikes/s
S. pallida pb2a-like | 5 ± 5.3 spikes/s | 137 ± 13 spikes/s | 5.67 ± 6.6 spikes/s | 5.33 ± 4.8 spikes/s | 6.33 ± 3.9 spikes/s | 6.67 ± 4.8 spikes/s | 9.67 ± 8.8 spikes/s
